Assay outcomes (PubChem)
Sampled rows, rich in hits. Any-hit rate of the full collection: about 11%.
hNpr1 antagonist: human Npr1 receptor antagonism | AID 1347048 | HEK293 hNpr1 GloSensor cGMP, ANP-stimulated luminescence | 76,000 compounds, 1.6% hits | P16066 | Potency, µM (highest dose often 46.3 µM), without a hit: at the highest dose activity change, negative = inhibition, usual class: inhibitors; calls by dose curve; note: nearly all actives have a fitted effect of over 60% in size
Target sequence (P16066 whole entry, looked up): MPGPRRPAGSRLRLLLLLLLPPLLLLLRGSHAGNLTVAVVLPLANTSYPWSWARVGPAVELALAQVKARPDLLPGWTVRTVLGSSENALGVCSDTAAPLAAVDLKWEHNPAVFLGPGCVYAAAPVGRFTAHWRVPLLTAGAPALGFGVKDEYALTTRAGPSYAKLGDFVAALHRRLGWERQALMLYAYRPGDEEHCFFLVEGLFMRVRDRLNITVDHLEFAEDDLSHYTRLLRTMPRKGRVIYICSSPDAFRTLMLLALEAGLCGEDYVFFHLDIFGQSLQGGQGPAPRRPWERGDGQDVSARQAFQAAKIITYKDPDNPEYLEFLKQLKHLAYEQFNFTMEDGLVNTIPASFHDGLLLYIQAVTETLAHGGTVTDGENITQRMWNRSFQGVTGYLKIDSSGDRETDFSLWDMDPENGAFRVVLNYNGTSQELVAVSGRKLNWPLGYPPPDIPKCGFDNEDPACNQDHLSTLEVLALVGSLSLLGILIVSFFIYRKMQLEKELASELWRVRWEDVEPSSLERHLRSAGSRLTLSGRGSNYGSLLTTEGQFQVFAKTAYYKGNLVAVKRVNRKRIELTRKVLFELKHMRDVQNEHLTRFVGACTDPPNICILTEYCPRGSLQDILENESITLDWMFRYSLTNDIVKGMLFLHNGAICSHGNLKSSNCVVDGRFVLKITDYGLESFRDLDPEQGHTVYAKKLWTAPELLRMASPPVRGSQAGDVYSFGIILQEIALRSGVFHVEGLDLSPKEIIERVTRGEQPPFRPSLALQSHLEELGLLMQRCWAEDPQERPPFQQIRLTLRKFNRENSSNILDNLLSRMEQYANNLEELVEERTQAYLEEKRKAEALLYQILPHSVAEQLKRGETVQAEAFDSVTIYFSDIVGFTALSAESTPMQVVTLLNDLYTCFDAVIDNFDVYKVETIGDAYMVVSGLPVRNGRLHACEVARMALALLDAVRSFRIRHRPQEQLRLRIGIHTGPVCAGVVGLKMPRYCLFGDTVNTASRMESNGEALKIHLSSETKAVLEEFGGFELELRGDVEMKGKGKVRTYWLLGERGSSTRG
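HEK293 cells stably expressing human Npr1 and cGMP GloSensor pGS-40F, loaded 2 h with 2% GloSensor reagent, given compound 30 min at room temperature. Luminescence read before and 20 min after 0.1 nM hNppA.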
Luciferase inh: inhibitors of firefly (Photinus pyralis) luciferase; purified P. pyralis luciferase, luminescence, biochemical; Potency, µM (doses to about 115 µM), usual class: inhibitors; 76,000 compounds, 2.5% hits; AID 1347043; note: nearly all actives have a fitted effect of over 65% in size
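Cell-free enzyme assay, 10nM P. pyralis luciferase, luciferin and ATP each at 10uM. Inhibition profiled over a 6-point titration, read as luminescence.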
HEK293 tox: kills HEK 293 cells; Potency, µM (highest dose often 115 µM), for the others: top-dose activity change, negative = cytotoxicity, hits mostly inhibitors; 94,000 compounds, 6.6% hits; HEK 293 viability, ATP luminescence (CellTiter-Glo), 48-72 h; note: nearly all actives have a fitted effect of over 60% in size
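Read-out: CellTiter-Glo ATP luminescence. Cells: HEK 293, 250 cells/well. Exposure: 48 or 72 hr, 37 degree Celsius.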
NIH3T3 tox: NIH 3T3 cell cytotoxicity; NIH 3T3 viability, CellTiter-Glo ATP luminescence, 48-72 h; 94,000 compounds, 4.3% hits; AID 1345082; Potency, µM (titrated, usually from 96.7 µM), for the others: top-dose activity change, negative = cytotoxicity, most hits filed as inhibitors; note: nearly all actives have a fitted effect of over 55% in size
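Cytotoxicity is measured as loss of cellular ATP: NIH 3T3 cells (400/well) are exposed to compound for 48 or 72 hr at 37 °C, then CellTiter-Glo luminescence is imaged after 10 min at room temperature.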
* hit, by the source's call; i = inactive; ? = inconclusive; · = not tested or not shown; ! = not confirmed by another sample; [ ] = remark or other dose. Unless noted, calls come from the whole dose curve; as a rule, active = well fitted curve in the direction sought with a large enough effect; inconclusive = small, poorly fitted or top-dose-only effect, or another doubt; inactive = no such curve, though single readings can be large; an effect the other way counts as inactive or inconclusive. % is set by controls: 0 for no effect and ±100 for the full control effect; potency is the fitted concentration of half-maximal effect.

SMILES	hNpr1 antagonist	Luciferase inh	HEK293 tox	NIH3T3 tox
CCN1c2cc(C(=O)Nc3ccc(C)cc3)ccc2C(=O)N2CCCCCC21 (stereo not given)	-24%	?	40µM*	?
c1ccc(Oc2ccc(Nc3cnc4ccc(N5CCOCC5)nn34)cc2)cc1	?	i	?	45µM*
CC(=O)NCC1(COc2cccnc2)C[C@@H](O)[C@@H](O)C1 (stereo not given in full)	-1%[70.6 µM]	i	i	i
CC1=C[C@@H](CN)[C@H](C(C)C)C[C@H]1Cc1nc2ccc(C)cc2[nH]1	-18%[70.6 µM]	i	45µM*	40µM*
CN1CCCCCC(O)c2cc(C(=O)N3CCN(c4ccc(F)cc4)CC3)ccc21 (stereo not given)	-27%	i	45µM*	?
CC1Oc2ccc(NC(=O)c3ccccc3Cl)cc2CN(Cc2ccccc2F)C1=O (stereo not given)	-11%	i	?	?
CCN1c2cc(C(=O)Nc3ccc(Cl)c(F)c3)ccc2C(=O)N2CCCCC21 (stereo not given)	-14%	i	35µM*	?
Cc1noc2c(NCCCn3ccnc3)cc(-c3cccc(C(F)(F)F)c3)nc12	0%[70.6 µM]	i	?	?
CNC(=O)[C@@H]1C[C@@H](n2cc(CNC(=O)Nc3cc(C)ccc3C)nn2)CN1	-2%	i	3%	i
O[C@H]1CC[C@@H](Cc2cc(-c3ccccc3)on2)O[C@@H]1CNC1CCCCC1	-22%[70.6 µM]	i	100µM*	?
CNC(=O)C1CCCN1Cc1cccc(-c2ccc(C)c(Cl)c2)c1 (stereo not given)	·	·	25µM*	35µM*
COc1ccccc1Nc1ccnc(N2CCC(N[S+](=O)([O-])c3ccc(C)cc3)CC2)n1	·	·	32µM*	?
O=C(O)CCn1ncc2cc(OCC3CCN(C(=O)C4CC4)CC3)ccc21	8%[70.6 µM]	?	i	?
Cc1cnc(C2CCOCC2)n1CC1CCN(S(=O)(=O)c2cccnc2)CC1	0%	i	-7%	-8%
CCN1c2cc(C(=O)Nc3ccc(C)cc3Cl)ccc2C(=O)N2CCCCCC21 (stereo not given)	-1%	i	50µM*	?
COc1ccc(CCNC(=O)c2cc(-c3ccccc3F)nc3c2cnn3C)cc1	·	·	35µM*	?
O=[S+]([O-])(c1ccccc1)N1CCN(c2nccc(Nc3ccccc3Cl)n2)CC1	·	·	?	28µM*
O=C(Cc1ccccn1)N1CCCC(C(=O)N2CCC(N3Cc4cccn4C3=O)CC2)C1 (stereo not given)	·	·	3%	-12%
Cc1ccccc1C1(O)CCN(C(=O)c2ccc(C#CC(C)(C)O)o2)C1 (stereo not given)	-11%	i	?	35µM*
N#Cc1ccc(C(=O)N2CCOC[C@H](Oc3cnccn3)C2)cc1	11%[70.6 µM]	i	2%[172 µM]	-5%[174 µM]
CCNC(=O)N1CCCC(c2nn(C)c(=O)n2C2CCCC2)C1 (stereo not given)	-1%	i	-5%	i
CCC(=O)N1CCc2c(C(=O)NCc3ccc(OC)cc3)cccc21	-2%	i	-17%	-16%
COc1ccccc1CNC[C@H]1Cn2cc(-c3ccccc3OC)nc2CO1	-1%[70.6 µM]	i	112µM*	79µM*
c1ccc(-c2ccc3ncc(Nc4ccc(N5CCOCC5)cc4)n3n2)cc1	2%[70.6 µM]	i	?	?
CNC(=O)c1noc(CN2CCCC(CCc3c(F)cccc3F)C2)n1 (stereo not given)	-1%	i	?	-20%
SMILES	hNpr1 antagonist	Luciferase inh	HEK293 tox	NIH3T3 tox
CN(CC[C@H]1CN(C(=O)c2cccs2)CC[C@H]1CC(=O)O)c1ccccc1	5%[70.6 µM]	i	i	0%[174 µM]
Cc1ccccc1N1CCN(C(=O)c2ccc3c(c2)N(C)C2CCCCCN2C3=O)CC1 (stereo not given)	0%	i	45µM*	?
O=C(NCc1ccc(F)cc1)C1CCN(Cc2ccccc2-c2ccccc2F)CC1	·	·	32µM*	32µM*
COc1ccc(CCNC(=O)c2nc3cccnc3n(CC(C)C)c2=O)cc1	·	·	?	45µM*
CC1(C)[C@H](Cc2cc(CN3CCN(c4ccccc4)CC3)on2)C[C@@H]1NCC1CC1	2%[70.6 µM]	i	89µM*	?
COc1ccc(CN2Cc3cc(NC(=O)Cc4ccccc4)ccc3OC(C)C2=O)cc1 (stereo not given)	-17%	i	?	?
O=C(c1ccc(F)cc1)N1CCn2c(nn(-c3cccc(Cl)c3)c2=O)C1	·	·	-11%	-11%
CN1c2cc(C(=O)Nc3cccc(OC(F)(F)F)c3)ccc2C(=O)N2CCCCC21 (stereo not given)	?	?	18µM*	?
COc1ccc(NC(=O)CCn2ccn3nc4c(c3c2=O)CCCC4)cc1OC	-13%	i	?	-16%
COCCN[C@@H]1C[C@@H]2c3[nH]c4ccccc4c3C[C@@H](C(=O)OC)N2[C@H](c2cccc(OC)c2)C1	?	i	22µM*	?
Cc1ccc(CNC(=O)N[C@@H]2CN(Cc3cccnc3)C[C@H]2CN(C)C)cc1	4%	i	5%	-10%
Cc1ccc(Nc2ccnc(N3CCC(NC(=O)N(C)C)CC3)n2)cc1	·	·	?	45µM*
Cc1nnc2ccc(N3CCCC(NC(=O)NC(C)C)C3)nn12 (stereo not given)	·	·	-16%[172 µM]	-21%[138 µM]
COc1cc(-c2ccnc3nc(Cc4ccc(F)cc4)nn23)cc(OC)c1OC	-17%	i	32µM*	?
O=C(c1cccnc1)N1CC(Oc2ccc(-c3noc(-c4ccccc4)n3)cc2)C1	11µM*	?	?	-15%
O=C(NCC1CN(CC2CC2)CC12CN(c1ccccc1)C2)c1ccccc1 (stereo not given)	-16%[70.6 µM]	i	?	89µM*
CCNC(=O)N1CCCC(c2noc(COc3ccccc3)n2)C1 (stereo not given)	-25%	32µM*	-11%	-28%
O=C(NC1CCN(c2cc(-c3ccc(F)cc3)[nH]n2)C1)c1cccc(F)c1 (stereo not given)	-15%	i	40µM*	?
O=S(=O)(c1ccccc1C(F)(F)F)N1CCC2(CCCNC2)C1 (stereo not given)	-3%	i	?	?
Cc1ccc2nc(NC(=O)Cn3nc4c(cc3=O)CCCCC4)sc2c1	2%	35µM*	?	-17%
CN(C)c1ccc(C(=O)N2CCC(Cc3nc(-c4cnccn4)no3)CC2)cc1	-12%	i	-7%	-28%
COc1ccc(-c2cnc3n[nH]c(-c4ccc(F)cc4C)c3n2)cc1	-1%[70.6 µM]	i	45µM*	32µM*
COc1ccc(-n2cc(CN3CCC(O)CC3)c(-c3cccc(F)c3)n2)cc1	-1%	40µM*	?	79µM*
CN(c1cc(=O)c2ccnc(Nc3ccn(C)n3)c2o1)C1CCOCC1	4%[70.6 µM]	i	-17%[172 µM]	?
Cc1ccsc1C(=O)N1CCC[C@H](n2c(=O)n(CC3CC3)c3cccnc32)C1	-23%	i	25µM*	?
COc1ccccc1-c1ccc(CN2CCCC(c3nc4ccc(F)cc4c(=O)[nH]3)C2)cc1 (stereo not given)	?	i	35µM*!	40µM*!
COc1ccc(OCc2cc(C(=O)NCCc3nc(C)c(C)s3)no2)c(Cl)c1	0%	?	32µM*	?
CN(C)c1cccc(Nc2cc3c(cn2)CN(Cc2ccccc2)CCN3)c1	?	22µM*	28µM*	45µM*
